Drawing on PubChem BioAssay AID2314 (National Center for Advancing Translational Sciences (NCATS), 2010), this text covers max response for 63 compounds.

The whole screen tested about 300,000 compounds, of which about 37,000 (12%) were called active. For the sample, actives were picked, then their nearest neighbours and some compounds at random. Unmarked numbers belong to inactive results. Rule as the data show it: active = max response mostly above about 13% (no sharp cut-off); inactive = mostly below about 14%.

The nature of the assay: Cycloheximide Counterscreen for Small Molecule Inhibitors of Shiga Toxin. Also: read at 38.3 µM for the half of the compounds with a filed dose; 0% is about no effect. As to conditions: cell reporter, cycloheximide protein synthesis inhibition counterscreen; active compounds read high.
As to `N#Cc1ccc(C(=O)Nc2cccc3cccnc23)c(F)c1`, the max response was -0.854%.
For `CSc1ccccc1NC(=O)c1cc(C2CC2)on1`, the max response is 37.7% (active).
On to `CCc1ccc(S(=O)(=O)Nc2cc3c(cc2N2CCCCC2)n(C)c(=O)c(=O)n3C)cc1`, for which the max response is 3.05%.
Turning to `O=C(NCc1ccncc1)C1CCN(C(=O)c2cccc(Cl)c2)CC1`, the max response was -4.47%.
As to `COc1ccc(CNc2ncnc3ccccc23)cc1`, the max response is -4.12%.
For the compound `CC(C)CC(=O)NC(=S)NCc1ccccc1`, the max response is 3.76%.
The result for `CCC1S/C(=N/N=C/c2ccco2)NC1=O` (stereo not drawn) reads 0.781%; that for `Cc1ccc(OC(=O)c2cc3ccccc3o2)cc1`, 13.6%; that for `Cc1ccc(N=C2NC(=O)c3cccc([N+](=O)[O-])c32)cc1`, 37.1% (active).
On to `CCc1c(C)nc(SCC(=O)NC2CCCC2)[nH]c1=O`, for which the max response is 4.69%.
For the compound `COc1ccc(-c2nc(CS(=O)CC(=O)NCc3ccccc3)c(C)o2)cc1OC` (stereo not drawn), the max response is 4.98%.
Consider `O=C(Nc1cccn(Cc2c(Cl)cccc2Cl)c1=O)c1ccc(Cl)cc1`, for which the max response is 1.71%.
As for `Cn1c(CC(=O)Nc2ccccc2)nnc1SCC(=O)c1ccccc1`, the max response is 3.65%.
On to `CCC(CC)COC(=O)C1=C(C)NC(=O)NC1c1ccc([N+](=O)[O-])cc1` (stereo not drawn), for which the max response was -4.34%.
As for `CC1CCC(NC(=O)C2c3ccccc3C(=O)N2Cc2ccc3c(c2)OCO3)CC1` (stereo not drawn), the max response was -1.18%.
Under `CC1Cc2ccccc2N1C(=O)c1cc2sccc2n1Cc1ccccc1` (stereo not drawn) stands 10.4%.
Consider `C[C@H](NC(=O)c1nc[nH]c1C(=O)NCC(=O)OC(C)(C)C)C(=O)OCc1ccccc1`, for which the max response is -0.808%.
The result for `Nc1nc(SCC(=O)NCCN2CCOCC2)nc2sc3c(c12)CCC3` reads -2.27%; that for `CCCCC(=O)Nc1ccccc1N1CCN(c2ccc(F)cc2)CC1`, 5.13%; that for `COC(=O)c1cc(S(=O)(=O)Nc2ccc(C)c(F)c2)c[nH]1`, 1.38%.
`Cc1ccc(NC(=O)CN(C)CC(=O)Nc2cccc(F)c2)cc1[N+](=O)[O-]`: the max response is -3.93%.
`O=C(Nc1ccc(Cl)cc1)c1ccsn1`: the max response was 50.1% (active).
For the compound `COc1ccc2[nH]cc(/C=C(/C#N)S(=O)(=O)c3ccccc3)c2c1`, the max response is -3.42%.
As for `Cn1c(CCc2ccccc2)nnc1SCC(N)=O`, the max response was -1.26%.
With `COc1ccccc1Oc1ccc(N2CC(C(=O)OCC(=O)c3ccc(F)cc3)CC2=O)cc1` (stereo not drawn), the max response is 1.71%.
Consider `CCCCCC(=O)Nc1ccc(C(=O)N/N=C/c2ccc([N+](=O)[O-])cc2)cc1`, for which the max response was -2.53%.
Turning to `COc1cc(NC(=O)CCS(=O)(=O)c2ccc3c(c2)oc(=O)n3C)cc(OC)c1`, the max response was -9.36%.
As to `COc1ccc(-c2ccc(OC(=O)NC3CCS(=O)(=O)C3)cc2)cc1` (stereo not drawn), the max response was 28.5% (active).
With `COc1ccc(-c2nc3ccccc3n2CCC(C)C)cc1OC`, the max response was -2.09%.
`COc1ccc(CNC(=O)C(Cc2ccccc2)n2cccc2)cc1` (stereo not drawn): the max response was -3.21%.
The result for `CCn1cc(C(=O)NCCCN2CCCCCC2)c(=O)c2cc(S(=O)(=O)N3CCc4ccccc4C3)ccc21` reads -1.21%; that for `O=C(NCCc1ccc(Cl)cc1)C1CCCN1C(=O)NCc1ccccc1` (stereo not drawn), -1.54%.
For the compound `Cc1ccc(-c2csc(NC(=O)c3cnccn3)n2)cc1C`, the max response is 1.6%.
The result for `CCOC(=O)c1cc2sccc2n1Cc1ccc(C#N)cc1` reads -2.12%.
For the compound `C#CC(C)(C)NC(=O)c1cnc(-c2ccccc2)nc1-c1ccccc1`, the max response was 1.23%.
Regarding `O=C(CNC(=O)c1cccnc1)N/N=C/c1cc(Br)c(O)c(Br)c1`, the max response was -1.81%.
Regarding `O=C(CCc1nnc2ccc(NCc3ccccc3Cl)nn12)NCC1CCN(C2CCCC2)C1` (stereo not drawn), the max response was -4.64%.
Consider `CC(=NC1CCN(Cc2ccccc2)CC1)c1c(O)[nH]c(=O)[nH]c1=O`, for which the max response was -1.74%.
With `CCOc1ccc(N2CC(C(=O)NCc3ccccn3)CC2=O)cc1` (stereo not drawn), the max response is -11.6%.
Under `COc1ccc(NC(=O)CS(=O)(=O)c2ccccc2)cc1` stands 26.3% (active); under `CCC(C(=O)Nc1ccc2c(c1)OCCO2)c1ccccc1` (stereo not drawn), 19.2% (active).
Under `Cc1cc(C(=O)N/N=C/c2ccccn2)c2ccccc2n1` stands -8.99%; under `CC(=O)Nc1ccc(C(=O)OCC(=O)Nc2ccc([N+](=O)[O-])cc2C(F)(F)F)cc1`, -3.83%.
With `O=C(NNS(=O)(=O)c1ccc([N+](=O)[O-])cc1)C1CCCCC1`, the max response was 10.1%.
Consider `O=C(Nc1ccc(N2CCOCC2)c(Cl)c1)c1ccc(S(=O)(=O)N2CCOCC2)cc1`, for which the max response is 5.48%.
In the case of `CC(=O)NC1C(Oc2ccc(C)cc2)OC2COC(c3ccco3)OC2C1O` (stereo not drawn), the max response is -5.51%.
As for `CCCCCC(=O)Nc1ccc(-c2cn3cccnc3n2)cc1`, the max response was 25.3% (active).
As to `CC1=NN(C(N)=S)C(=O)C1N=Nc1cc(Cl)ccc1Cl` (stereo not drawn), the max response is 4.61%.
The result for `Cc1ccc2c(c1)C1CN(C)CCC1N2S(=O)(=O)c1ccc(Oc2ccc([N+](=O)[O-])cc2)cc1` (stereo not drawn) reads -3.12%; that for `CCn1ccnc1CNC(=O)CC1C(=O)NCCN1Cc1ccc(F)cc1Cl` (stereo not drawn), 8.96%; that for `O=C(/C=C/NCc1ccc(F)cc1)c1ccccc1`, 53.1% (active).
In the case of `CCOC(=O)c1cccc(NC(=O)CCc2nnc3ccc(N4CCOCC4)nn23)c1`, the max response is 0.592%.
As to `O=C(CC1CCCCC1)NCc1ccc(F)cc1`, the max response was 24.8% (active).
Regarding `CCc1c(O)nc(SCC(=O)N2CCCCC2)n(-c2ccccc2C)c1=O`, the max response is -1.43%.
The result for `Nc1nnc(SCn2nnc3ccccc3c2=O)s1` reads 13.9%; that for `COc1cc(OC)c2c(C)cc(=O)oc2c1C(CCN1CCCCC1)c1ccc(N(C)C)cc1` (stereo not drawn), -1.45%.
Under `CCC(C)NC(=O)CSC1=Nc2ccccc2C2=NC(CCC(=O)NCc3ccco3)C(=O)N12` (stereo not drawn) stands 0.985%.
For the compound `CC(C)c1ccc(NC(=O)Cn2ncc3ccccc32)cc1`, the max response is 29% (active).
With `O=C(Nc1ccccc1)c1ccc2nsnc2c1`, the max response is 29.1% (active).
For the compound `Cc1cc(NC(=O)CSc2nc3cc(Cl)ccc3c(=O)n2Cc2ccco2)no1`, the max response was 1.42%.
Consider `O=C(Nc1cccc(S(=O)(=O)N2CCCCC2)c1)c1ccc2c(c1)OCO2`, for which the max response was -2.46%.
Take `COc1ccc(NC(=O)ON=C2c3ccccc3-c3ccccc32)cc1`: the max response is 36.1% (active).
The result for `CCOc1ccc(NC(=O)CC(Cc2ccc(Cl)cc2)C(=O)O)cc1` (stereo not drawn) reads -1.1%.
